test system: LRRK2; conditions: concentration: 1 μM, replicates: in singlicate; n = 1
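Further: KINOMEscan kinase panel screen.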

| Compound | %Inh |
| --- | --- |
| Cc1cc(N2CCC(NS(=O)(=O)c3ccc(F)cc3)CC2)nc(Nc2cccc(C#N)c2)n1.O=C(O)C(F)(F)F [GSK1653537] | 20% |
| N#Cc1ccc(Oc2ccc(Nc3ncnc4cc[nH]c34)cc2Cl)cc1 | 0% |
| CCc1nc(-c2cccc(N(C)S(=O)(=O)c3ccccc3)c2)c(-c2ccnc(Nc3ccc(N4CCN(C(C)=O)CC4)nc3)n2)s1 [GSK1645895] | 0% |
| CNc1nccc(-c2c(-c3ccc(F)cc3)ncn2CCCN2CCOCC2)n1 [SB-222516] | 0% |
| Cc1ccc(C)c(NC(=O)NCCNc2ccnc(Nc3ccc(F)cc3)n2)c1 [GSK1379878] | 0% |
| Cc1cccc(-c2nc(Nc3ccc4[nH]nnc4c3)c3ccccc3n2)n1 [GW867587] | 0% |
| COc1ccc(Nc2nccc(N3CCC(NC(=O)c4cccc(NC(C)=O)c4)C3)n2)cc1 (stereo not shown) [GSK1379732] | 0% |
| CSc1ccc(NC2=C(c3ccccc3Cl)C(=O)NC2=O)cc1 [SB-342411] | 0% |
| C[C@@H]1CCN(C(=O)CO)C[C@@H]1N(C)c1ncnc2[nH]ccc12 | 0% |
| CSc1nn2c(=O)cc(N3CCOCC3)nc2n1Cc1cccc(Cl)c1Cl [GSK2347225] | 0% |
| COc1ccc(-c2oc3ncnc(N)c3c2-c2ccc(OC)cc2)cc1 [SB-589132] | 33% |
| COc1ccc(NC(=O)c2ccc(-c3cc(-c4nnc(C)o4)ccc3C)cc2)cc1 [GW595885] | 42% |
| COC(=O)c1c(-c2ccccc2)c2cc(Cl)ccc2c(=O)n1Cc1ccc(S(C)(=O)=O)cc1 | 2% |
| CS(=O)(=O)CCNCc1nc(-c2ccc3ncnc(Nc4ccc(OCc5cccc(F)c5)c(Cl)c4)c3c2)cs1.Cl [GW583340] | 0% |
| Cc1ccc(O)cc1Nc1cc(C(F)(F)F)nc2ccc(-c3ccncc3)cc12 [GW630823] | 0% |
| Nc1nc(-c2ccc3c(N)n[nH]c3c2)cc(N2CCC[C@@H](C(=O)Nc3ccccc3)C2)n1.O=C(O)C(F)(F)F.O=C(O)C(F)(F)F [GSK2288359] | 0% |
| CN1c2ccc(-c3ccc(C(=O)NCCO)cc3)cc2-c2[nH]ncc2S1(=O)=O | 73% |
| Oc1ccc2ncnc(Nc3ccc(OCc4ccccc4)cc3)c2c1 [GI262866] | 48% |
| Nc1nc(-c2ccccn2)c(-c2ccnc3ccccc23)s1 [GW548057] | 0% |
| FC(F)(F)c1ccc(-c2cc(-c3c[nH]nc3-c3ccccn3)ccn2)cc1 [GW599550] | 7% |
| Cn1cc(-c2ccc3c(c2)CCN3C(=O)Cc2cccc(C(F)(F)F)c2)c2c(N)ncnc21 [GSK2606414] | 43% |
| NC(=O)c1sc(-n2cnc3ccccc32)cc1OCc1ccccc1F [GSK1024306] | 29% |

Reference: publication PMC5540273 (PLoS ONE, 2017)
